# From PubChem BioAssay
# Active and inactive are the calls of the source.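 The calls were made as follows, unless noted: active = compound raises insulin release from rat beta cells at 5 mM glucose, no numeric limit stated; inactive = the rest.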
# How the values were obtained:
# [1] = stimulators of nuclear beta-catenin in C2C12, primary screen, imaging, WNT3A-conditioned medium, mouse C2C12, NPC library (AID 1117326; in the data active = nuclear beta-catenin stimulation mostly above about 4.2%, no sharp cut-off; inactive = mostly below about 10%); settings: stronger effect = higher value
# [2] = stimulators of insulin release from INS-1E, primary screen, cell-based, 5 mM glucose, NPC library (AID 1117329); settings: rat INS-1E insulin secretion, at 10 µM, stronger effect = higher value
# [3] = glucagon-like peptide 1 release enhancers, primary assay, NCI-H716 cell line, NPC library (AID 1117341;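 active = compound raises GLP1 secretion from the human gut endocrine cells, with no numeric limit stated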); settings: NCI-H716 cells, at 10 µM, stronger effect = higher value
# [4] = growth inhibition of GSK3B-pretreated HCT116 cells – cell-based, CellTiter-Glo, 0.2 to 20 µM (AID 1117336;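 active = compounds lowering colon cancer cell viability after pretreatment blocking the GSK3B kinase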); settings: HCT116 viability after GSK3B inhibitor, at 20 µM, stronger effect = higher value
# [5] = inhibition of endothelial tube formation, primary screen, imaging, VEGF stimulated, CD31 staining, tube area, NPC library (AID 1117340;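 active = compound that reduces growth-factor-driven endothelial tube area in a mixed cell culture, no cutoff stated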); settings: VEGF-stimulated ADSC/ECFC co-culture, at 10 µM, stronger effect = higher value
# [6] = HCT116 colon cancer cell growth inhibition, primary screen, CellTiter-Glo luminescence, NPC library (AID 1117342;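 active = compounds that lower survival of HCT116 colon cancer cells in the luminescence readout, no numeric limit stated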); settings: at 20 µM (top of the series)
# [7] = CellTiter-Glo luminescent readout of SW480 viability loss, NPC library primary (AID 1117343;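 active = compounds that lower viability of the colon cancer cells in the luminescence readout, with no numeric limit stated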); settings: CellTiter-Glo luminescence; at 20 µM (top of the series) unless noted
# [8] = decreased DLD-1 cellular survival, CellTiter-Glo luminescent readout, NPC compound collection, primary HTS (AID 1117346;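 active = compounds that lower survival of DLD-1 colon cancer cells in the luminescence readout, no cutoff given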); settings: DLD-1 viability, CellTiter-Glo luminescence; at 20 µM (top of the series)
# [9] = target: NAD(+) hydrolase SARM1 (Homo sapiens) (UniProt Q6SZW1); test: SARM1 TIR NADase inhibitors, cell lysate, NAD-Glo luminescence (AID 1508614;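 active = compound whose remaining NAD level is above about 45 nM, limit read from the data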;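 also: higher remaining NAD means stronger inhibition of SARM1 NADase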); settings: SAM-TIR HEK293T lysate NADase, at 1 µM, stronger effect = higher value
# [10] = target: Mitogen-activated protein kinase 7 (Homo sapiens) (UniProt Q13164); test: ERK5 transactivation activators in reporter cells, primary screen, cell-based, HTS (AID 1508626;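 active = luciferase signal above three times the same-plate solvent-only control wells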;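 also: luciferase driven by Gal4-ERK5 fusion binding five Gal4 sites before minimal TATA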); settings: HeLa Gal4-ERK5 transactivation, 18 h, at 5 µM, stronger effect = higher value
# [11] = hESC survival regulators, cell-based (AID 493140; call rule not given here;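 also: cells exposed to compounds for four days before counting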); settings: human embryonic stem cell survival screen; stronger effect = higher value
# [12] = LFS_MB_P medulloblastoma growth inhibition, cell-based, chromothripsis tumors, cisplatin or BGB combos (AID 1671449; in the data active = inhibition above about 80%;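 also: cells exposed for 96 hours; 0% = vehicle DMSO and 100% = killing by high DMSO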); settings: LFS_MB_P medulloblastoma cells
# [13] = HDN33 neuroblastoma growth inhibition, cell-based, chromothripsis tumors, cisplatin or BGB combos (AID 1671450; in the data active = inhibition above about 80%;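 also: cells exposed to compound for four days; 0% = vehicle DMSO and 100% = cell killing by high DMSO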); settings: HDN33 neuroblastoma cells, stronger effect = higher value
# [14] = ICB984 medulloblastoma cell growth inhibition, synergistic combos for chromothripsis tumors, cisplatin or BGB combos (AID 1671451; call rule not given here;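 also: cells exposed for 96 hours before readout; 0% = vehicle DMSO and 100% = killing by high DMSO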); settings: ICB984 medulloblastoma cells, drug combinations, stronger effect = higher value
# [15] = target: 6-phosphogluconate dehydrogenase, decarboxylating (Homo sapiens) (UniProt P52209); test: 6PGD enzyme inhibitors, primary screen, biochemical, human, recombinant enzyme, NADPH absorbance (AID 1159550;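 active = at least 20% inhibition of 6-phosphogluconate dehydrogenase activity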); settings: recombinant 6PGD, NADPH absorbance 341 nm; at 10 µM; stronger effect = higher value
# [16] = differential killing of epithelial or mesenchymal cells, primary screen, imaging, PC-3E GFP, TEM4-18 mCherry, co-culture (AID 1345086;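 active = compounds killing one labelled cell type while sparing the other, by normalised counts and ratio limits, not self-fluorescent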;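 also: cells exposed to compound for 72 h before imaging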;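 as to red/green cell ratio (normalised): normalised mesenchymal count divided by normalised epithelial count so high means epithelial killing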); settings: imaging cell counts, at 1 µM
# [17] = sensitizers of A549 cells to miR-34 induction, primary screen, imaging, A549 dox-inducible miR-34, nuclei and caspase counts (AID 1347080;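 active = compounds whose cell count with miR-34 switched on is under 0.7 times the count with it off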); settings: A549 miR-34 inducible, Hoechst nuclei count, 48 h
# [18] = viability rescue of complex I mutant cybrids, primary screen, cell-based, galactose medium, ATP luminescence (AID 1645843;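 active = z-score of at least 1.8 in each of two replicates, scored against plate mean and spread of sample wells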;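 also: positive z means more ATP and so rescue of galactose-driven cybrid death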); settings: complex I mutant cybrid cells, 72 h, stronger effect = higher value
# Chain of Mitogen-activated protein kinase 7 (Homo sapiens) (Q13164 whole entry, looked up, the tested form may be a part): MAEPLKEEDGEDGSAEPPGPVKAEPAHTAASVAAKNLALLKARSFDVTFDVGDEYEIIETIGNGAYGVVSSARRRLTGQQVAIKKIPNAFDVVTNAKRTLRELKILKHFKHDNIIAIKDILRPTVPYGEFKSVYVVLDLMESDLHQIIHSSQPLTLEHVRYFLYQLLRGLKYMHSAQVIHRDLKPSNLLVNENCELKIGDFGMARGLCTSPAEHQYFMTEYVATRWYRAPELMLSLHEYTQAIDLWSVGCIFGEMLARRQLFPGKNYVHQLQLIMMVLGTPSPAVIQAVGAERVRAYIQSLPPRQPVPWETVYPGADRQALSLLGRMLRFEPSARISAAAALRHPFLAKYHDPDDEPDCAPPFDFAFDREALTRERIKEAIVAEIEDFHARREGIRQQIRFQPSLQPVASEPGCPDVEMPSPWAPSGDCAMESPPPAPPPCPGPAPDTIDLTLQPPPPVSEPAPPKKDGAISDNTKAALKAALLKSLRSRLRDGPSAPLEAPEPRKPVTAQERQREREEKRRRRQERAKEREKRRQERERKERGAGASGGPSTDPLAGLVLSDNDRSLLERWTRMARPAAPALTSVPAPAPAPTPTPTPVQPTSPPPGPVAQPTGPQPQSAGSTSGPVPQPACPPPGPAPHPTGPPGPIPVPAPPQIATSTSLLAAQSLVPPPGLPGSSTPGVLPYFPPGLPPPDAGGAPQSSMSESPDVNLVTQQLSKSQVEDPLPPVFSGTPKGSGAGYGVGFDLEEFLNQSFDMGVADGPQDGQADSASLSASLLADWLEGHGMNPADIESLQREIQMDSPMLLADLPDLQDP
# Chain of 6-phosphogluconate dehydrogenase, decarboxylating (Homo sapiens) (P52209 whole entry, looked up): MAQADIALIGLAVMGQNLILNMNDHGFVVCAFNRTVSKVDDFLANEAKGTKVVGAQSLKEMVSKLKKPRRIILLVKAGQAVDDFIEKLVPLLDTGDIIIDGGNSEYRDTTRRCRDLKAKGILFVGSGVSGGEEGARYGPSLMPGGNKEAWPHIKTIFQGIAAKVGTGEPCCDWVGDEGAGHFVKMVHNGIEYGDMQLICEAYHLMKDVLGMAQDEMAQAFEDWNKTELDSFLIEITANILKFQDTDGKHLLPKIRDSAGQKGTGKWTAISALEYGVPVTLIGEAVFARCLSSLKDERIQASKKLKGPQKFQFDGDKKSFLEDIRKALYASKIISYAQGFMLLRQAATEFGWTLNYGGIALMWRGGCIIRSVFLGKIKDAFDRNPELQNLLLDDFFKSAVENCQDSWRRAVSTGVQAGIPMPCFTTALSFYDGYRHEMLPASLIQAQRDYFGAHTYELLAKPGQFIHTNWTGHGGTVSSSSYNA
# Chain of NAD(+) hydrolase SARM1 (Homo sapiens) (Q6SZW1 whole entry, looked up, the tested form may be a part): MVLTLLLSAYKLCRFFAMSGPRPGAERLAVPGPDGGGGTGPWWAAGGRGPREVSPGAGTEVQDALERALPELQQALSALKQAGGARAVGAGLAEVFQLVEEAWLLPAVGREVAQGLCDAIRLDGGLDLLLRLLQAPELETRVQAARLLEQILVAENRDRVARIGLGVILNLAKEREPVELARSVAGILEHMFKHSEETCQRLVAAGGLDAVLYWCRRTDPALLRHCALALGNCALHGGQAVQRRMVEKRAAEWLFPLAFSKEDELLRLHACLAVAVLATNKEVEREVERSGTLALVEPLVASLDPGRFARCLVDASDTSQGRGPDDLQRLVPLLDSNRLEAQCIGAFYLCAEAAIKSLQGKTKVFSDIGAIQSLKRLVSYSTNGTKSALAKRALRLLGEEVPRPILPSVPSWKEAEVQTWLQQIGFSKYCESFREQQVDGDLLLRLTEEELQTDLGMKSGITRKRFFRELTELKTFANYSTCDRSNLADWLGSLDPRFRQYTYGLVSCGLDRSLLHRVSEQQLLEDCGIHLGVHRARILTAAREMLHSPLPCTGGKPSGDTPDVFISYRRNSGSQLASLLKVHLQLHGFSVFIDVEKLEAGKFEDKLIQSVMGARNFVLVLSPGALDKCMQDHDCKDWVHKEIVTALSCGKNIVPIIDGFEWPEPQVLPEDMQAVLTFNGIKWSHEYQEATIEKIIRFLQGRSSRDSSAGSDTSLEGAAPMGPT
smiles,measurement,setting,value
C[S+](CC[C@H](N)C(=O)O)C[C@H]1O[C@@H](n2cnc3c(N)ncnc32)[C@H](O)[C@H]1O (stereo partly drawn),nuclear beta-catenin stimulation,[1]; at 10 µM,0.8% (inactive)
same,nuclear beta-catenin stimulation,"[1]; stimulation, at 2 µM",1.9%
same,insulin secretion stimulation,[2],1.55% (inactive)
same,GLP1 secretion stimulation,[3],-0.4% (inactive)
O=C(O)C1(C(=O)O)CCC1.[NH2-].[NH2-].[Pt+2],nuclear beta-catenin stimulation,[1]; at 10 µM,0% (inactive)
same,nuclear beta-catenin stimulation,"[1]; stimulation, at 2 µM",-2.2%
same,insulin secretion stimulation,[2],-0.3% (inactive)
same,viability decrease,[4],67.5% (active)
same,tube area decrease,[5],55.4% (active)
same,GLP1 secretion stimulation,[3],3% (inactive)
same,inhibition of viability,[6],31.7% (inactive)
same,viability decrease (inhibition),[7],2.3% (inactive)
same,viability decrease (inhibition),[8],5.7% (inactive)
same,remaining NAD,[9],10 nM (inactive)
same,luciferase signal,[10],40 AU (inactive)
C#C[C@]1(OC(C)=O)CC[C@H]2[C@@H]3CCC4=C/C(=N/O)CC[C@@H]4[C@H]3CC[C@@]21CC,nuclear beta-catenin stimulation,[1]; at 10 µM,3.7% (inactive)
same,nuclear beta-catenin stimulation,"[1]; stimulation, at 2 µM",2.1%
same,insulin secretion stimulation,[2],-0.2% (inactive)
same,viability decrease,[4],98.8% (active)
same,tube area decrease,[5],99% (active)
same,GLP1 secretion stimulation,[3],-2.6% (inactive)
same,inhibition of viability,[6],99.1% (active)
same,viability decrease (inhibition),[7],102% (active)
same,viability decrease (inhibition),[8],101% (active)
same,luciferase signal,[10],24 AU (inactive)
CCOc1cc(NC(C)=O)ccc1C(=O)OC,nuclear beta-catenin stimulation,[1]; at 10 µM,2.6% (inactive)
same,nuclear beta-catenin stimulation,"[1]; stimulation, at 2 µM",2%
same,insulin secretion stimulation,[2],4.4% (inactive)
same,tube area decrease,[5],11.7% (inactive)
same,GLP1 secretion stimulation,[3],0.3% (inactive)
C=CCCCCCCCCC(=O)OC,nuclear beta-catenin stimulation,[1]; at 10 µM,2.7% (inactive)
same,nuclear beta-catenin stimulation,"[1]; stimulation, at 2 µM",2%
same,insulin secretion stimulation,[2],2.85% (inactive)
same,GLP1 secretion stimulation,[3],1.2% (inactive)
O=C(OCCO)c1ccccc1O,nuclear beta-catenin stimulation,[1]; at 10 µM,0.5% (inactive)
same,nuclear beta-catenin stimulation,"[1]; stimulation, at 2 µM",-2.3%
same,insulin secretion stimulation,[2],0.25% (inactive)
same,GLP1 secretion stimulation,[3],-2.5% (inactive)
CCCCN1CCCC1C(=O)Nc1c(C)cc(C)cc1C (stereo not drawn),nuclear beta-catenin stimulation,[1]; at 10 µM,1% (inactive)
same,nuclear beta-catenin stimulation,"[1]; stimulation, at 2 µM",-0.4%
same,insulin secretion stimulation,[2],0% (inactive)
same,GLP1 secretion stimulation,[3],-3.8% (inactive)
CO[C@H]1O[C@@H]2O[C@@]3(C)CC[C@H]4[C@H](C)CC[C@@H]([C@@H]1C)[C@@]24OO3,nuclear beta-catenin stimulation,[1]; at 10 µM,1.9% (inactive)
same,nuclear beta-catenin stimulation,"[1]; stimulation, at 2 µM",11.7%
same,insulin secretion stimulation,[2],-0.85% (inactive)
same,viability decrease,[4],33.2% (inactive)
same,GLP1 secretion stimulation,[3],2% (inactive)
same,inhibition of viability,[6],-3% (inactive)
same,viability decrease (inhibition),[7],2.9% (inactive)
same,viability decrease (inhibition),[8],7.2% (inactive)
CCCCCCCC(=O)OCC(COC(=O)CCCCCCC)OC(=O)CCCCCCC,nuclear beta-catenin stimulation,[1]; at 10 µM,-0.5% (inactive)
same,nuclear beta-catenin stimulation,"[1]; stimulation, at 2 µM",-1.9%
same,insulin secretion stimulation,[2],0.2% (inactive)
same,GLP1 secretion stimulation,[3],-5.4% (inactive)
C[C@@H]1CCC[C@H](C)N1,survival,[11],4.42 (inactive)
same,nuclear beta-catenin stimulation,[1]; at 10 µM,1.3% (inactive)
same,nuclear beta-catenin stimulation,"[1]; stimulation, at 2 µM",1%
same,insulin secretion stimulation,[2],-1.2% (inactive)
same,viability decrease,[4],-2.8% (inactive)
same,tube area decrease,[5],3.6% (inactive)
same,GLP1 secretion stimulation,[3],0.5% (inactive)
same,inhibition of viability,[6],-4.9% (inactive)
same,viability decrease (inhibition),[7],6.2% (inactive)
same,viability decrease (inhibition),[8],2.2% (inactive)
CCCCCCCCCCCCCCCCCC[N+](C)(C)CCC[Si](OC)(OC)OC,nuclear beta-catenin stimulation,[1]; at 10 µM,-0.6% (inactive)
same,nuclear beta-catenin stimulation,"[1]; stimulation, at 2 µM",-0.8%
same,insulin secretion stimulation,[2],-0.25% (inactive)
same,viability decrease,[4],14.4% (inactive)
same,GLP1 secretion stimulation,[3],-3.1% (inactive)
same,inhibition of viability,[6],12.9% (inactive)
same,viability decrease (inhibition),[7],-2.9% (inactive)
same,viability decrease (inhibition),[8],1.7% (inactive)
O=[N+]([O-])c1cccc(S(=O)(=O)NCCNS(=O)(=O)c2cccc([N+](=O)[O-])c2)c1,nuclear beta-catenin stimulation,[1]; at 10 µM,0.3% (inactive)
same,nuclear beta-catenin stimulation,"[1]; stimulation, at 2 µM",0.2%
same,insulin secretion stimulation,[2],-0.55% (inactive)
same,viability decrease,[4],38.9% (inactive)
same,GLP1 secretion stimulation,[3],3.1% (inactive)
same,inhibition of viability,[6],7.6% (inactive)
same,viability decrease (inhibition),[7],6.5% (inactive)
same,viability decrease (inhibition),[8],14.5% (inactive)
CN1C[C@@H]2C[C@H]1CN2c1cc2c(cc1F)c(=O)c(C(=O)O)cn2C1CC1,nuclear beta-catenin stimulation,[1]; at 10 µM,0.8% (inactive)
same,nuclear beta-catenin stimulation,"[1]; stimulation, at 2 µM",-0.6%
same,insulin secretion stimulation,[2],0.3% (inactive)
same,viability decrease,[4],10.6% (inactive)
same,tube area decrease,[5],-6.5% (inactive)
same,GLP1 secretion stimulation,[3],-0.3% (inactive)
same,inhibition of viability,[6],3.9% (inactive)
same,viability decrease (inhibition),[7],-13% (inactive)
same,viability decrease (inhibition),[8],-40.5% (inactive)
same,inhibition,"[12]; at 0.5 µM, stronger effect = higher value",0.4% (inactive)
same,inhibition,"[12]; measured here: combination with BGB IC20, at 0.005 µM",-2.07%
same,inhibition,"[12]; measured here: combination with BGB IC40, at 0.005 µM",-7.14%
same,inhibition,"[12]; measured here: combination with BGB IC40, at 0.05 µM",-8.41%
same,inhibition,"[12]; measured here: combination with cisplatin, at 0.5 µM, stronger effect = higher value",-11.6%
same,inhibition,"[12]; measured here: combination with cisplatin, at 5 µM, stronger effect = higher value",-5.22%
same,inhibition,"[13]; BGB combo, at 5 µM",-34.1%
same,inhibition,[13]; at 0.5 µM,-30.1% (inactive)
same,inhibition,"[13]; cisplatin combo, at 5 µM",-33.7%
same,inhibition,"[13]; measured here: with BGB IC20 combination, at 0.5 µM",-23.1%
same,inhibition,"[13]; measured here: with cisplatin IC20 combination, at 0.5 µM",-48.5%
same,inhibition,"[13]; single agent, at 5 µM",-33.7%
same,inhibition,"[14]; BGB IC20 combo, at 0.005 µM",-24.2%
same,inhibition,"[14]; BGB IC40 combo, at 0.005 µM",-26.9%
same,inhibition,"[14]; BGB IC40 combo, at 0.05 µM",-20.5%
same,inhibition,[14]; at 0.5 µM,-31.1% (inactive)
same,inhibition,"[14]; cisplatin combo, at 0.05 µM",-23.9%
same,inhibition,"[14]; cisplatin combo, at 0.5 µM",-25.9%
same,inhibition,"[14]; cisplatin combo, at 5 µM",-68.4%
same,inhibition,"[14]; measured here: 5 uM single agent, at 5 µM",-23.8%
CN1CCN(c2cc3c(nn2)Oc2ccccc2N3C)CC1,nuclear beta-catenin stimulation,[1]; at 10 µM,0.9% (inactive)
same,nuclear beta-catenin stimulation,"[1]; stimulation, at 2 µM",0.3%
same,insulin secretion stimulation,[2],-1.15% (inactive)
same,GLP1 secretion stimulation,[3],5.9% (inactive)
CC(=O)Oc1ccc2c(c1)CC[C@@H]1[C@@H]2CC[C@]2(C)[C@@H](O)CC[C@@H]12,nuclear beta-catenin stimulation,[1]; at 10 µM,6.2% (inactive)
same,nuclear beta-catenin stimulation,"[1]; stimulation, at 2 µM",4.6%
same,insulin secretion stimulation,[2],1.3% (inactive)
same,viability decrease,[4],13.1% (inactive)
same,tube area decrease,[5],-71.2% (inactive)
same,GLP1 secretion stimulation,[3],1.6% (inactive)
same,inhibition of viability,[6],41.6% (inactive)
same,viability decrease (inhibition),[7],72.9% (active)
same,viability decrease (inhibition),[8],35.2% (inactive)
same,luciferase signal,[10],36 AU (inactive)
CCCn1cnc2c1c(=O)n(CCCCC(C)=O)c(=O)n2C,nuclear beta-catenin stimulation,[1]; at 10 µM,6.6% (inactive)
same,nuclear beta-catenin stimulation,"[1]; stimulation, at 2 µM",-0.2%
same,insulin secretion stimulation,[2],-1.25% (inactive)
same,viability decrease,[4],14.1% (inactive)
same,GLP1 secretion stimulation,[3],-4.5% (inactive)
same,inhibition of viability,[6],20.6% (inactive)
same,viability decrease (inhibition),[7],-2.8% (inactive)
same,viability decrease (inhibition),[8],19.6% (inactive)
same,inhibition,[15],-7.06% (inactive)
same,red/green cell ratio (normalised),"[16]; actives lie on both sides, counts scaled to control wells, 1 = unselective",0.84 (inactive)
same,normalised cell number,[16]; measured here: epithelial PC-3E GFP cell survival,1.14
same,normalised cell number,[16]; measured here: mesenchymal TEM4-18 mCherry cell survival,0.96
same,fold change,"[17]; stronger effect = lower value, cell number ratio, induced over uninduced",1.02 (inactive)
same,fold change,[17]; measured here: relative caspase fold change +Dox/-Dox,0.994
same,cell count,"[17]; measured here: total cells with miR-34 induction, stronger effect = lower value",10000
same,cell count,[17]; measured here: total cells without miR-34 induction,9790
same,z-score,[18],0.675 (inactive)
CC(C)Cn1cnc2c1c(=O)n(C)c(=O)n2C,nuclear beta-catenin stimulation,[1]; at 10 µM,1.9% (inactive)
same,nuclear beta-catenin stimulation,"[1]; stimulation, at 2 µM",-1.3%
same,insulin secretion stimulation,[2],1.65% (inactive)
same,viability decrease,[4],0% (inactive)
same,GLP1 secretion stimulation,[3],3.4% (inactive)
same,inhibition of viability,[6],31.9% (inactive)
same,viability decrease (inhibition),[7],-1.5% (inactive)
same,viability decrease (inhibition),[8],11.3% (inactive)
